In PubChem BioAssay (Tox21) one finds Potency data, which are given here for 11 compounds.

Where “and” joins values, the source holds several entries; their conditions need not be identical. Equal entries are not always repeated. Results filed as inconclusive are left out. Calls of active or inactive are those of the source. Calls follow the shape of the dose curve; as a rule, active = well fitted curve in the direction sought with a large enough effect in the repeat runs; inconclusive = weak or mixed curves; inactive = no such curve, though single readings can be large; an effect the other way counts as inactive or inconclusive.

Assay [1] can be described thus: Caspase-3/7 induction in HepG2 cells by small molecules, qHTS assay (AID 1346978). Also: nearly all actives have a fitted effect of over 15% in size. Also: potency is read from the fitted curve at half-maximal effect. An outline of the steps: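 Wild-type HepG2 cells (2,000/well) were settled 5 h at 37 C, 5% CO2, then exposed to compounds in DMSO for 17 h. Caspase-3/7 activity was read by luminescence 30 min after adding Caspase-Glo 3/7 reagent at room temperature.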
A short description of assay [2]: Caspase-3/7 induction in CHO-K1 cells by small molecules, qHTS assay (AID 1346980). Also: nearly all actives have a fitted effect of over 15% in size. Also: potency is read from the fitted curve at half-maximal effect. The method, boiled down: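 Wild-type cells were seeded at 1,500 per well and settled 5 hr at 37 C, 5% CO2, then exposed to DMSO-dissolved compounds for 17 hr. Caspase-Glo 3/7 reagent was added, and luminescence was read after 30min at room temperature.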
For orientation: qHTS replaces the single test concentration by a dilution series.

Assay [3] can be described thus: Caspase-3/7 induction in HepG2 cells by small molecules, qHTS cell viability counter screen (AID 1346981). Also: nearly all actives have a fitted effect of over 30% in size. Also: potency is read from the fitted curve at half-maximal effect. An outline of the steps: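 Treatment of HepG2 cells with DMSO-delivered compounds ran 16 hr at 37 C following a 5-hr pre-incubation of 2,000 cells/well. CellTiter-Fluor fluorescence, read after 1 hr, served as the viability measure in a qHTS format.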
Assay [4] deals with Nuclear receptor subfamily 1 group I member 2 (Homo sapiens) (UniProt O75469). The assay can be described thus: Human pregnane X receptor (PXR) small molecule agonists, qHTS assay (AID 1346982). Also: nearly all actives have a fitted effect of over 35% in size. Also: potency is read from the fitted curve at half-maximal effect. An outline of the steps: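 Stable HepG2 line reporting PXR-mediated CYP3A4 expression via luciferase. Treatment: 24 hr with compounds in DMSO at 37 C. Detection: ONE-Glo luminescence.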

The target of assay [5] is Cytochrome P450 2D6 (Homo sapiens) (UniProt P10635). The experiment in a line: Cytochrome P450 Family 2 Subfamily D Member 6 (CYP2D6) small molecule antagonists: luciferase reporter qHTS assay (AID 1671196). Also: nearly all actives have a fitted effect of over 50% in size. Also: potency is read from the fitted curve at half-maximal effect. The method, boiled down: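 Chemicals tested for interference with CYP2D6 activity; proluciferin substrate, NADPH regeneration, 1 h at room temperature, luminescent detection.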

In assay [6] the target is Cytochrome P450 2C19 (Homo sapiens) (UniProt P33261). The assay can be described thus: Cytochrome P450 Family 2 Subfamily C Member 19 (CYP2C19) small molecule antagonists: luciferase reporter qHTS assay (AID 1671197). Also: nearly all actives have a fitted effect of over 65% in size. Also: potency is read from the fitted curve at half-maximal effect. An outline of the steps:
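Luminescent readout of CYP2C19 activity: luciferin product detected 20 min after adding detection reagent. Before that, compound and enzyme-substrate mix preincubated 10 min at room temperature; NADPH-regenerating system started a 1 h, 37C reaction. Ketoconazole as positive control.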
A general note: Reporter assays use an easily measured gene product as a stand-in for the process of interest.

Assay [7] deals with Cytochrome P450 2C9 (Homo sapiens) (UniProt P11712). The experiment in a line: Cytochrome P450 Family 2 Subfamily C Member 9 (CYP2C9) small molecule antagonists: luciferase reporter qHTS assay (AID 1671198). Also: nearly all actives have a fitted effect of over 50% in size. Also: potency is read from the fitted curve at half-maximal effect. An outline of the steps: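 CYP2C9 activity was measured with a P450-Glo proluciferin substrate. Enzyme–substrate mix was held with compound for 10 min at room temperature, then NADPH regeneration solution was added for 1 h at 37C. Luciferin product was read as luminescence.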

For assay [8], the target named is Cytochrome P450 1A2 (Homo sapiens) (UniProt P05177). The assay can be described thus: Cytochrome P450 Family 1 Subfamily A Member 2 (CYP1A2) small molecule antagonists: luciferase reporter qHTS assay (AID 1671199). Also: nearly all actives have a fitted effect of over 50% in size. Also: potency is read from the fitted curve at half-maximal effect. An outline of the steps:
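Read-out is luminescence from luciferin detection reagent (20 min) proportional to CYP1A2 activity; compounds in DMSO preincubated 10 min with enzyme and proluciferin substrate, then NADPH regeneration solution, 1 h, room temperature.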

Assay [9] has as its target Voltage-gated inwardly rectifying potassium channel KCNH2 (Homo sapiens) (UniProt Q12809). The experiment in a line: Human Ether-a-go-go-Related Gene (hERG) channel small molecule antagonists: fluorescence cell-based qHTS assay (AID 1671200). Also: nearly all actives have a fitted effect of over 50% in size. Also: potency is read from the fitted curve at half-maximal effect. The method, boiled down: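 Thallium flux as potassium surrogate: FluxOR II dye loaded 1 h at room temperature into hERG-expressing U2OS cells, then stimulus buffer added after 10 min. Kinetic 480 nm excitation/540 nm emission read, 2 min.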
A general note: The hERG channel carries a current that helps repolarise heart muscle cells.

For assay [10], the target named is Cytochrome P450 3A4 (Homo sapiens) (UniProt P08684). The experiment in a line: Cytochrome P450 Family 3 Subfamily A Member 4 (CYP3A4) small molecule antagonists: luciferase reporter qHTS assay (AID 1671201). Also: nearly all actives have a fitted effect of over 50% in size. Also: potency is read from the fitted curve at half-maximal effect. The method, boiled down:
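Recombinant human CYP3A4 converts a proluciferin substrate to luciferin over 1 h at room temperature after NADPH regeneration solution is added (compound preincubated 10 min); detection reagent stops reaction, luminescence read 20 min later as relative units.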

Assay [11] can be described thus: Caspase-3/7 induction in CHO-K1 cells by small molecules, qHTS cell viability counter screen (AID 1346979). Also: potency is read from the fitted curve at half-maximal effect; nearly all actives have a fitted effect of over 35% in size. The method, boiled down:
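Cytotoxicity counter screen: CellTiter-Fluor added to compound-treated wild-type CHO-K1 cells at 16 h (37C, 5% CO2), fluorescence measured 1 h later; same wells as caspase-3/7 measurement.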

In assay [12] the target is Nuclear receptor subfamily 1 group I member 2 (Homo sapiens) (UniProt O75469). The assay can be described thus: CYP3A4 induction through human pregnane X receptor (PXR) by small molecules, qHTS assay (AID 1346984). Also: nearly all actives have a fitted effect of over 40% in size. An outline of the steps: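 After 24 h at 37C with compound, DPX-2 cells (HepG2, co-transfected PXR response element and CYP3A4 promoter-luciferase) got 3uM final P450-Glo Luciferin-IPA for 3 h; One-Glo luminescence followed.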

The target is the same in assay [13]. The assay can be described thus: Human pregnane X receptor (PXR) activation by small molecules, qHTS assay (AID 1346985). Also: potency is read from the fitted curve at half-maximal effect; nearly all actives have a fitted effect of over 40% in size. The method, boiled down:
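DPX-2 cells (HepG2 co-transfected with a PXR response element and a CYP3A4-promoter luciferase construct) were seeded at 2,000 per well, rested 5 hr at 37C, then exposed to DMSO-dissolved compounds for 24 hr. Activation was read as luciferase luminescence.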

Chain of Cytochrome P450 2C19 (Homo sapiens) (P33261 whole entry, looked up): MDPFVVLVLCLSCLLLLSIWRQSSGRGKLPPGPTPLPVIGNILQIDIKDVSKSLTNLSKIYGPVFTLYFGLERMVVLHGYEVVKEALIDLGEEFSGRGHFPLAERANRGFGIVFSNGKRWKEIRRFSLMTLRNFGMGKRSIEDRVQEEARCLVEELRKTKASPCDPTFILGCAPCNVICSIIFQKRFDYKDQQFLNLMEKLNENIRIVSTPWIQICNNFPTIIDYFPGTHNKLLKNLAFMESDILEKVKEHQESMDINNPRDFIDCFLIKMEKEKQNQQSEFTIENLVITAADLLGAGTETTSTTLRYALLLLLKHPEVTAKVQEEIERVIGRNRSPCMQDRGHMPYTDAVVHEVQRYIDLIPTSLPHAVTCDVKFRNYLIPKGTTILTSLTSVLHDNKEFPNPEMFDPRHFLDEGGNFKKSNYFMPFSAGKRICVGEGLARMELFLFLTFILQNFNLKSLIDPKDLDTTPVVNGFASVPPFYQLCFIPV
Chain of Cytochrome P450 2C9 (Homo sapiens) (P11712 whole entry, looked up): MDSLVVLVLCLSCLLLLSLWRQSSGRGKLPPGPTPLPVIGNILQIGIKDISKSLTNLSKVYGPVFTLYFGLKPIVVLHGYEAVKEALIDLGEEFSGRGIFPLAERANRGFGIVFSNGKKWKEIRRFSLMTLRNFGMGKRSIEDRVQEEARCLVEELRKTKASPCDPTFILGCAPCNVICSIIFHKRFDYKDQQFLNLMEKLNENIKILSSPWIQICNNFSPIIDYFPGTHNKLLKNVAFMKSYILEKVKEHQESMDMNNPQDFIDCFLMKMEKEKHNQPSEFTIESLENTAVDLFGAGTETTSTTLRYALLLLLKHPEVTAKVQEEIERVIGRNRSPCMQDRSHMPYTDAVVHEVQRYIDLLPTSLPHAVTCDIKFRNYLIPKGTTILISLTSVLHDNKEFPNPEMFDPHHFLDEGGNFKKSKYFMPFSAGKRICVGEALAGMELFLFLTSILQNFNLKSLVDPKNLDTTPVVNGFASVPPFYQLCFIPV
Chain of Nuclear receptor subfamily 1 group I member 2 (Homo sapiens) (O75469 whole entry, looked up): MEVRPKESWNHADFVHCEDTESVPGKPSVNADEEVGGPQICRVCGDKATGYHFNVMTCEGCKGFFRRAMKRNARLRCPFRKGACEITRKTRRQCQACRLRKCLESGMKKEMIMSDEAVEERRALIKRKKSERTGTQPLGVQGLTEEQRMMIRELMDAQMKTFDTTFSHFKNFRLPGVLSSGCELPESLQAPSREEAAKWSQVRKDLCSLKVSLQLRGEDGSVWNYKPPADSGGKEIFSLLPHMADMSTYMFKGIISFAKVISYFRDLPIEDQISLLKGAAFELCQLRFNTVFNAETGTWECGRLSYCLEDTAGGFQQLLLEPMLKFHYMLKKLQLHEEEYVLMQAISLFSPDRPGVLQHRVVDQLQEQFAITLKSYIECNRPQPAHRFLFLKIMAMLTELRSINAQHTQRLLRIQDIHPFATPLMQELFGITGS
Chain of Cytochrome P450 1A2 (Homo sapiens) (P05177 whole entry, looked up): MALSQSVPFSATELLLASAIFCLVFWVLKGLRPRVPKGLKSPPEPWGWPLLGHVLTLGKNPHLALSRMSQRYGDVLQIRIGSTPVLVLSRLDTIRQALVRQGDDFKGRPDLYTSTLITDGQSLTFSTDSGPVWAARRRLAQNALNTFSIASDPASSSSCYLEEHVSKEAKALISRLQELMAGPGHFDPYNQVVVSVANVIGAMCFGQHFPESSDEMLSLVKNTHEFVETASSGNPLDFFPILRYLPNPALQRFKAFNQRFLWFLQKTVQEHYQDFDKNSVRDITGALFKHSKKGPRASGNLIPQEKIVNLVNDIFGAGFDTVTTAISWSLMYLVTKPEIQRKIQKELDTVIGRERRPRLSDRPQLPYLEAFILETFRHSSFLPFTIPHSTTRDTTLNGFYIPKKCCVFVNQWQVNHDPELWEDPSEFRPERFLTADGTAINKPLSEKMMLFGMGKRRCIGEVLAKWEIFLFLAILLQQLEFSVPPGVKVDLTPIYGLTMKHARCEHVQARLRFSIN
Chain of Cytochrome P450 2D6 (Homo sapiens) (P10635 whole entry, looked up): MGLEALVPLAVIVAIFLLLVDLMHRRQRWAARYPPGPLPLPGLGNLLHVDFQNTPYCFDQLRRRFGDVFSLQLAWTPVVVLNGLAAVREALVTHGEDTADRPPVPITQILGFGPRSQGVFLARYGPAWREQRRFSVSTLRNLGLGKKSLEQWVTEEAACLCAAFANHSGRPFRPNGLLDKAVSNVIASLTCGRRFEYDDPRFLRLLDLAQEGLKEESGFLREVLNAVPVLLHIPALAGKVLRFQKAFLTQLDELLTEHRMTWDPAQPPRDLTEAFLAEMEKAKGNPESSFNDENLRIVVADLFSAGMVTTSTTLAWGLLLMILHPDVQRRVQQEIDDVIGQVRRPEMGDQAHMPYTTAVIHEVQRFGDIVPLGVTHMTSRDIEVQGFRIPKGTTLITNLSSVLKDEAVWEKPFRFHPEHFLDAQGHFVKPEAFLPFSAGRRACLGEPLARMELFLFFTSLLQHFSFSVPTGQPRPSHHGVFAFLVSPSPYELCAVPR
Chain of Cytochrome P450 3A4 (Homo sapiens) (P08684 whole entry, looked up): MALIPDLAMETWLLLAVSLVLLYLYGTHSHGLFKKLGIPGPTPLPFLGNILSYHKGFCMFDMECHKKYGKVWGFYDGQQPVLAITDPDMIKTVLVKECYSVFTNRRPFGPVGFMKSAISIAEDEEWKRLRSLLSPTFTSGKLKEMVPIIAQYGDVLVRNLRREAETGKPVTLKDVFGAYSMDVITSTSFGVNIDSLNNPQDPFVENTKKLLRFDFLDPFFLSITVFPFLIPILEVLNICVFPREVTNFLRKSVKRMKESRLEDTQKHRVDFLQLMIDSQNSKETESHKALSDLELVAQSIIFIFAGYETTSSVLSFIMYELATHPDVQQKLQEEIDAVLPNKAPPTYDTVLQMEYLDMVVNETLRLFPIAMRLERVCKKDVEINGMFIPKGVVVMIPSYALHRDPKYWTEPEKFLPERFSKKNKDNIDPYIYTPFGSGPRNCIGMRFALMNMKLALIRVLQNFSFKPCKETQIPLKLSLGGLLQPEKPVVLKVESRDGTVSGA
Chain of Voltage-gated inwardly rectifying potassium channel KCNH2 (Homo sapiens) (Q12809 whole entry, looked up): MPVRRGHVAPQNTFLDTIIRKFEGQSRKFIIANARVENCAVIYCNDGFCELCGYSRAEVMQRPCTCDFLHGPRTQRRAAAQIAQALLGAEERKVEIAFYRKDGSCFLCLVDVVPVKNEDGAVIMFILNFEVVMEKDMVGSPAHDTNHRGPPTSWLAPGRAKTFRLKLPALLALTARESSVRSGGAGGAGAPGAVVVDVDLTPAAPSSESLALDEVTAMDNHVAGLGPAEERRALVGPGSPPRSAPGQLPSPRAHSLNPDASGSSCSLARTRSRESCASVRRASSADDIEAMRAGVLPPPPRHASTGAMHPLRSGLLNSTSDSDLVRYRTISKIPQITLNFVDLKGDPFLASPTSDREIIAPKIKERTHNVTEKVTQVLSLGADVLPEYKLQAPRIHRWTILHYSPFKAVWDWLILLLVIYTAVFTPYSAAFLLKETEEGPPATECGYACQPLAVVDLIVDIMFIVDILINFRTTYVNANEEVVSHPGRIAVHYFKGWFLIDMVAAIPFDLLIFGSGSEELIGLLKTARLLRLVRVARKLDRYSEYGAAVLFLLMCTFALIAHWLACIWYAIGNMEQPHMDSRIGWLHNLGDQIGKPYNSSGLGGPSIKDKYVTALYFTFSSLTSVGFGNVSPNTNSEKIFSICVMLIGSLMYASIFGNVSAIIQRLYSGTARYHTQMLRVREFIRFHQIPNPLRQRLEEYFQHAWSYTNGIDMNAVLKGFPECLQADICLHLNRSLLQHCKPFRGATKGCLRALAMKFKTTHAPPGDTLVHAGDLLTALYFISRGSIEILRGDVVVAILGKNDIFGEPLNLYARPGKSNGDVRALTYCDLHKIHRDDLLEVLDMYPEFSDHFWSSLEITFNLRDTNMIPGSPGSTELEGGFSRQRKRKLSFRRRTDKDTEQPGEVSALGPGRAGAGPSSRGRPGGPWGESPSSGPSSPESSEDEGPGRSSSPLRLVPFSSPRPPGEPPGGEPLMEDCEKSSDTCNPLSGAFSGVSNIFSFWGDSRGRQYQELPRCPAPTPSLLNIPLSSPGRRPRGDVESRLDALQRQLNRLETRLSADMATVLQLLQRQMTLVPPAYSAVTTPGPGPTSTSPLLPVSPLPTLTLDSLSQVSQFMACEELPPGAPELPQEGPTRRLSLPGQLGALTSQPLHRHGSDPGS

Turning to `CN(C)[C@@H]1C(=O)C(C(N)=O)=C(O)[C@@]2(O)C(=O)C3=C(O)c4c(O)cccc4C[C@H]3C[C@@H]12`, the Potency entry in [1], in assay [2], in assay [3], in [4], in assay [5] and in [6] was “inactive” each time. Besides, the Potency result in assay [7], in [8], in assay [9] and in [10] was “inactive” each time.
Take `OC1(c2ccc(Cl)c(C(F)(F)F)c2)CCN(CCCC(c2ccc(F)cc2)c2ccc(F)cc2)CC1`: the Potency is 13.3 µM (active) in [1]; 13.3 µM (active) in assay [11]; 4.9 µM (active) in assay [5]; 15.5 µM (active) in assay [6]; 8.71 µM (active) in assay [7]; 239 nM (active) in [9]. Further, the Potency result in assay [4] and in [10] was “inactive” each time.
Regarding `OCCCCCCCCCCCCBr`, the Potency result in [1], in assay [2], in assay [3], in [4], in assay [5] and in [6] was “inactive” throughout. The Potency result in [7], in assay [9] and in [10] was “inactive” in each case. Besides, the Potency in assay [8] is 40.5 µM (active).
For `CCC(Cl)C(Cl)C(Cl)CC(Cl)C(Cl)C(C)Cl` (stereo unspecified), the Potency entry in assay [1], in assay [2], in [3] and in assay [10] was “inactive” in each case. Moreover, the Potency in [4] is 21.7 µM (active); in [5], 35.6 µM (active); in assay [6] it was 1.26 µM (active); in assay [7] it was 7.96 µM (active); in [8] it was 35.6 µM (active).
As for `Clc1ccccc1C(c1ccccc1)(c1ccccc1)n1ccnc1`, the Potency result in assay [1], in assay [2] and in assay [12] was “inactive” throughout. The Potency was 48.6 µM (active) in assay [3]; 770 nM (active) and 11.9 µM (active) in [4]; 3.98 µM (active) in assay [13]; 39.9 µM (active) in assay [5]; 3.99 µM (active) and 2.45 µM (active) in assay [6]; 19.5 µM (active) and 16.9 µM (active) in assay [9].
As to `CCCCCCCCNC(C)C(O)c1ccc(SC(C)C)cc1` (stereo unspecified), the Potency is 21.1 µM (active) in [1]; 16.8 µM (active) in [11]; 1.95 µM (active) in [5]; 19.5 µM (active) in [6]; 30.9 µM (active) in assay [7]; 268 nM (active) in assay [9]. The Potency entry in assay [4] and in assay [10] was “inactive” throughout.
In the case of `C/C(=C(/OCCOc1ccc(Cl)cc1)c1ccc(Cl)cc1Cl)n1ccnc1`, the Potency result in assay [1], in [2] and in assay [3] was “inactive” throughout. The Potency in assay [4] is 10.6 µM (active); in assay [5], 1.55 µM (active); in assay [6], 0.776 µM (active); in assay [7], 0.871 µM (active); in assay [8] it was 2.29 µM (active); in assay [9] it was 6740 nM (active).
Regarding `Cc1ccc(-n2nc(C(C)(C)C)cc2NC(=O)Nc2ccc(OCCN3CCOCC3)c3ccccc23)cc1`, the Potency result in assay [1], in [2] and in assay [3] was “inactive” throughout. Besides, the Potency in [4] was 23.7 µM (active); in assay [5] it was 15.5 µM (active); in assay [6], 3.89 µM (active); in assay [7], 6.92 µM (active).
Consider `CCCCCCCCS(=O)C(C)Cc1ccc2c(c1)OCO2` (stereo unspecified), for which the Potency result in [1] and in assay [2] was “inactive” each time. Also, the Potency was 69.9 µM (active) in [3]; 19.7 µM (active) in [4]; 64.6 µM (active) in assay [5]; 40.7 µM (active) in assay [6]; 28.8 µM (active) in assay [8]; 35400 nM (active) in assay [9]. Besides, the Potency in assay [10] was 5.75 µM (active).
For the compound `CC(C)(C)CC(C)(C)c1ccc(O)c(Cc2ccc(Cl)cc2Cl)c1`, the Potency in [1] was 26.6 µM (active); in assay [2], 21.1 µM (active); in [3], 29.8 µM (active); in assay [4], 2.37 µM (active); in assay [6] it was 1.74 µM (active); in [8] it was 15.5 µM (active). Further, the Potency entry in assay [12] and in [9] was “inactive” each time.
Turning to `c1cc(C(c2ccc(OCC3CO3)cc2)c2ccc(OCC3CO3)cc2)ccc1OCC1CO1` (stereo unspecified), the Potency result in assay [1], in assay [5], in assay [8] and in assay [9] was “inactive” each time. The Potency in assay [11] is 61.1 µM (active); in assay [4], 27.3 µM (active); in assay [6] it was 56.4 µM (active); in assay [7], 20 µM (active); in [10] it was 7.96 µM (active).
